# Assay outcomes: PubChem, National Center for Advancing Translational Sciences (NCATS)
# FLuc modulator = qHTS profiling assay for firefly luciferase inhibitor/activator using purifed enzyme and Km concentrations of substrates (counterscreen for miR-21 project); Luciferin 4-monooxygenase (Photinus pyralis), P08659; purified FLuc, Km substrates, luminescence inhibition; Potency, µM (doses to about 57.5 µM), without a hit: at the top dose activity change, negative = inhibition, usual class: inhibitors; 360,000 tested, 6.9% active;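 further: plate controls were vehicle for no effect and reference inhibitor for full effect; nearly all actives have a fitted effect of over 55% in size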
# Target sequence (P08659 whole entry, looked up): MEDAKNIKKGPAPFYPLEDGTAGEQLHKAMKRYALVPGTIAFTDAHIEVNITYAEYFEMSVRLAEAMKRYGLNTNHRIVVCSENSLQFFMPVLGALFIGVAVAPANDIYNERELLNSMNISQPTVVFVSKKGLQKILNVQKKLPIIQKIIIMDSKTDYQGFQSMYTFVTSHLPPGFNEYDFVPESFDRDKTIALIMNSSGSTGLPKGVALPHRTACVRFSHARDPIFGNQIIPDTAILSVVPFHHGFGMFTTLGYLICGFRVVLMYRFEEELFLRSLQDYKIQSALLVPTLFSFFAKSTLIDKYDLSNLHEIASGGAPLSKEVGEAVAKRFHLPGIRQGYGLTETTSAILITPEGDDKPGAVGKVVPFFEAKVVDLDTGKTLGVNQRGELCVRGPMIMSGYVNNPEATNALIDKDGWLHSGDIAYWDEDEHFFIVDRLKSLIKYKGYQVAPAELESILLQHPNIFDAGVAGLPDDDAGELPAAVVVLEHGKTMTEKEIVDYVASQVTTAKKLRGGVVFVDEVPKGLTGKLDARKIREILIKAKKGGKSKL
#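 Purified P. pyralis luciferase, 10 nM final, with Km-level 10 uM D-luciferin and 10 uM ATP in 50 mM Tris acetate pH 7.5, 10 mM Mg acetate, 0.01% Tween-20, 0.05% BSA; 6-point qHTS titration about 60 µM downward; luminescence read.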
# SMN2 splice up = qHTS Assay for Enhancers of SMN2 Splice Variant Expression | HEK293 SMN2-luciferase splicing reporter, luminescence, 30-36 h | Potency, µM (titrated, usually from 46.1 µM), for the others: at the top dose activity change, positive = activation, actives largely listed as activators | 210,000 tested, 2.8% active; further: % of control where 0% means no effect; nearly all actives have a fitted effect of over 55% in size
#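 HEK293 cells carry an SMN2 […]–luciferase reporter in which exon 7 inclusion puts luciferase in frame. Cells were plated 10-12 h before compound addition, then incubated 30-36 h at 37C. ONE-Glo luminescence was read; sodium butyrate at 4.5 mM final served as control.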
# Rab9 promoter act = qHTS Assay for Rab9 Promoter Activators; Huh7 Rab9 promoter-luciferase reporter, luminescence, 24 h; Potency, µM (titrated, usually from 9.22 µM), without a hit: at the highest dose activation, negative = inhibition, actives largely listed as activators; 320,000 tested, 2.8% active; further: % of control where 0% means no effect; nearly all actives have a fitted effect of over 60% in size
#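 Huh7 cells stably carrying a Rab9 promoter-luciferase reporter, 1500 cells per well in OP-MEM I with 10% FBS, treated with compound 24 hours at 37C. Luciferase activity read by luminescence after 10 minutes with Amplite reagent.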
# NPC1 promoter act = qHTS Assay for NPC1 Promoter Activators | Huh7 NPC1 promoter luciferase reporter, 24 h | Potency, µM (series often up to 9.22 µM), without a hit: at the top dose activation, usual class: activators | 320,000 tested, 2.4% active; further: % of control where 0% means no effect; nearly all actives have a fitted effect of over 60% in size
#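 In 1536-well qHTS, Huh7 cells harboring an NPC1 promoter–luciferase construct received compound for 24 h; activation was quantified by luminescence following luciferase reagent addition.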
# ELG1 genotox = qHTS screen for small molecules that induce genotoxicity in human embryonic kidney (HEK293T) cells expressing luciferase-tagged ELG1; HEK293T ELG1-luciferase reporter, luminescence, 16 h; Potency, µM (top dose mostly 46 µM), inactives show top-dose activity change, positive = activation, actives largely listed as activators; 330,000 tested, 1.3% active; AID 504466, 2011; further: % of control where 0% means no effect; nearly all actives have a fitted effect of over 60% in size
#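 Luminescence read-out: rising ELG1-luciferase signal, reflecting elevated ELG1 protein under genetic stress, flags genotoxic compounds. Cells were treated for 16 hr at 37 °C before ONE-Glo detection.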
# * hit, by the source's call; ? = inconclusive; . = not tested or not shown; ! = not confirmed by another sample; [ ] = dose if it differs, or a comment. An excerpt weighted towards active compounds, which were near 7.4% of everything screened. The call rests on the fitted dose curve; in most records, active means well fitted curve in the direction sought with a large enough effect; inconclusive means small, poorly fitted or top-dose-only effect, or another doubt; inactive means no such curve, though single readings can be large; an effect the other way counts as inactive or inconclusive. Potency means the concentration at half of the fitted maximal effect.
SMILES,FLuc modulator,SMN2 splice up,Rab9 promoter act,NPC1 promoter act,ELG1 genotox
O=C(Nc1cccc([N+](=O)[O-])c1)Nc1cccs1,26.9µM*,-18.9%,9.3%,9.8%,-8.3%
CCOC(=O)c1[nH]c(C)c(/C(O)=C2\C(=O)C(=O)N(CCCN3CCOCC3)C2c2cccs2)c1C (configuration not stated),-0.3%,.,-1.1%,2.7%,-2.9%
COc1cc(/C=C(\C#N)c2nc3ccccc3s2)cc([N+](=O)[O-])c1O,8.49µM*,5.9%,-6.0%,-3.9%,-6.4%
COc1ccc(CCN2C(=O)c3oc4cc(C)cc(C)c4c(=O)c3C2c2ccc(F)cc2)cc1OC (configuration not stated),-7.4%,6.0%,.,.,.
O=C(Nc1cccc(Cl)c1)c1ccccc1,13.5µM*,.,?,?,16.4µM*
CN(C)c1ccc(NC(=O)Nc2csc3ccccc23)cc1,2.69µM*,.,?,29.7%,?
CC1=NN(c2nc3ccccc3[nH]2)C(=O)C1Cc1ccccc1 (configuration not stated),?,.,-48.5%,-28.6%,26.3%
O=C(CC1CCCC1)Nc1ccc2c(c1)CCC2,13.5µM*,?,3.55µM*,2.51µM*,?
c1cn2cc(-c3ccc4c(c3)OCO4)nc2s1,1.9µM*,12.6µM*,0.631µM*,0.447µM*,?
CC(OC(=O)c1c2c(nc3ccccc13)/C(=C\c1ccc3c(c1)OCO3)CCC2)C(=O)Nc1ccc(S(N)(=O)=O)cc1 (configuration not stated),?,-14.0%,-0.4%,-15.1%,-1.4%
Cc1cccc(OCC(=O)Nc2ccc3c(c2)OCO3)c1C,19µM*,-0.1%,7.2%,8.7%,9.4%
CC(C)=CCN1CCN(Cc2cnc(N3CCOCC3)s2)CC1CCO (configuration not stated),2.13µM*,.,2.82µM*,3.16µM*,?
COc1cccc(C(=O)O/N=C(\N)c2ccccn2)c1,0.0757µM*,.,3.16µM*,2.51µM*,?
O=C(COc1ccccc1)Nc1nnc(S(=O)(=O)Nc2ccccc2)s1,1.51µM*!,.,-0.5%,-7.5%,4.2%
Cc1cc(C)nc(Nc2nc(-c3ccccc3)cs2)n1,?,.,0.708µM*,?,1.64µM*
CCOC(=O)C1CCN(C(=O)CN(C)S(=O)(=O)c2ccc3c(c2)c(=O)n(C)c(=O)n3C)CC1,0.4%,.,-1.4%,1.6%,-2.0%
CCOC(=O)c1sc(Nc2ccc(C)cc2C)nc1C,?,-19.1%,-2.6%,-3.0%,20.7%
Cc1ccccc1-c1nnc(SCC(=O)Nc2ccc3c(c2)OCCO3)n1N,-6.0%,-4.7%,-2.6%,0.4%,2.5%
COc1ccc(OC)c(S(=O)(=O)Nc2cccc(-c3ccc(N4CCCCCC4)nn3)c2)c1,16.9µM*,.,7.8%,-4.1%,-4.3%
N/C(=N\OC(=O)CCCOc1ccc(Cl)cc1Cl)c1ccccn1,-18.5%,-2.9%,0.1%,-8.1%,2.2%
Cc1ccc(NC(=S)N(CCN2CCOCC2)Cc2cc3cc4c(cc3[nH]c2=O)OCO4)cc1,2.7%,.,-6.2%,0.9%,0.6%
CCC(C)(C)NC(=O)c1ccc2c(c1)OCCO2,-3.4%,23.6%,15.3%,-1.3%,11.0%
O=C(Nc1nc2ccccc2[nH]1)C1CCCC1,15.1µM*,11.2µM*,1.26µM*,1.58µM*,?
Cc1ccc(OCC(=O)Nc2ccc(Cl)cc2)c([N+](=O)[O-])n1,.,.,?,2.82µM*,?
O=C(NCC(=O)N1CCOCC1)c1ccc(Br)o1,-3.2%,.,10.7%,2.7%,2.5%
SMILES,FLuc modulator,SMN2 splice up,Rab9 promoter act,NPC1 promoter act,ELG1 genotox
CCOc1ccc2nc(NS(C)(=O)=O)sc2c1,16.9µM*,14.1µM*,1.4%,6.9%,?
COc1ccccc1NC(=O)c1cc(-c2ccc(C)o2)nc2ccccc12,7.57µM*,.,13.4%,-1.3%,-0.9%
COc1cccc2[nH]c3c(N4CCCC(C)C4)ncnc3c12 (configuration not stated),5.36µM*,3.9%,28.5%,15.2%,-1.8%
Fc1cccc(Cl)c1Cc1noc(/C=C/c2ccccc2)n1,13.5µM*,.,?,?,15.1%
CC(C)(C)c1csc(N/N=C/c2cccnc2)n1,12µM*,?,3.16µM*,?,?
O=C(/C=C/c1cccc([N+](=O)[O-])c1)N(c1ccccn1)c1ccccn1,-0.2%,.,1.7%,-2.8%,0.7%
